# High-throughput results as filed in PubChem.
# The list is not random: actives were taken first. Their share in the collection is about 10%.
# NPR1 antag: antagonists of human natriuretic peptide receptor Npr1; P16066; HEK293 hNpr1 GloSensor cGMP, ANP-stimulated luminescence; Potency, µM (top dose mostly 46.3 µM), for the others: top-dose activity change, negative = inhibition, usual class: inhibitors; AID 1347048; 76,000 tested, 1.6% active; calls by dose curve; note: % is set by controls: 0 for no effect and ±100 for the full control effect; nearly all actives have a fitted effect of over 60% in size
#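 HEK293 cells stably expressing human Npr1 and cGMP GloSensor pGS-40F, loaded 2 h with 2% GloSensor reagent, given compound 30 min at room temperature. Luminescence read before and 20 min after 0.1 nM hNppA.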
# GPT2 inhibitor: inhibitors of human GPT2 alanine aminotransferase; Potency, µM (series often up to 57.7 µM), inactives show at the highest dose activity change, negative = inhibition, actives largely listed as inhibitors; AID 1671188; Recombinant GPT2, coupled pyruvate oxidase/HRP Amplex Red fluorescence; 100,000 tested, 0.25% active; Q8TD30; note: % is set by controls: 0 for no effect and ±100 for the full control effect; nearly all actives have a fitted effect of over 60% in size
# Target sequence (Q8TD30 whole entry, looked up): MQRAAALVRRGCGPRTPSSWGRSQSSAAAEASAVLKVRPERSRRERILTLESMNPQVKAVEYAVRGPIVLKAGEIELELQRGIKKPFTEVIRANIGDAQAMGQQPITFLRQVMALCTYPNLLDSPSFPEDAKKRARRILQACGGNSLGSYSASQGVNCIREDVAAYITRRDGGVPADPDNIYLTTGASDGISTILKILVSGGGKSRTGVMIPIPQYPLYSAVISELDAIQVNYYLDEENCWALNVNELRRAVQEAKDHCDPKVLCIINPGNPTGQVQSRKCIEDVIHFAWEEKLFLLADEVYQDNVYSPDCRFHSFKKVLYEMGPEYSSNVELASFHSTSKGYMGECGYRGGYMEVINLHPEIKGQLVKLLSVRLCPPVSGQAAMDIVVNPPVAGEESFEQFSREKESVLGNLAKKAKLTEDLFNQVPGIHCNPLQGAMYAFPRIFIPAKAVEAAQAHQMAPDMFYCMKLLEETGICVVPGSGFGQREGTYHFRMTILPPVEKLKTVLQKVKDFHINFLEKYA
#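 Fluorescence of coupled pyruvate oxidase/HRP/Amplex Red system (50uM Amplex, 30 min, dark) reports pyruvate formed by GPT2. Enzyme reaction: 10ng/uL GPT2, 2mM L-alanine, 250uM a-KG, 30 min room temperature, pH 7.5; 50uM AOA control.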
# Luciferase inh: blocks purified firefly luciferase enzyme activity; P08659; purified P. pyralis luciferase, luminescence, biochemical; Potency, µM (titrated, usually from 115 µM), actives largely listed as inhibitors; 76,000 tested, 2.5% active; note: % is set by controls: 0 for no effect and ±100 for the full control effect; nearly all actives have a fitted effect of over 65% in size
#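 Purified P. pyralis luciferase (10nM final) in 50mM Tris acetate pH 7.5, 10mM Mg acetate, 0.01% Tween-20, 0.05% BSA with 10uM D-luciferin and 10uM ATP. Compounds titrated qHTS. Luminescence imaged on CCD.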
# 3T3 cytotox: cytotoxic compounds in NIH 3T3 cells; NIH 3T3 viability, CellTiter-Glo ATP luminescence, 48-72 h; Potency, µM (series often up to 96.7 µM), without a hit: top-dose activity change, negative = cytotoxicity, usual class: inhibitors; 94,000 tested, 4.3% active; AID 1345082; note: % is set by controls: 0 for no effect and ±100 for the full control effect; nearly all actives have a fitted effect of over 55% in size
#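 Cells were seeded at 400 per well, treated with pin-transferred compound, and kept 48 or 72 hr at 37 °C before CellTiter-Glo addition and luminescence imaging of cellular ATP.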
# HEK cytotox: cytotoxic compounds in HEK 293 cells. HEK 293 viability, ATP luminescence (CellTiter-Glo), 48-72 h. Potency, µM (top dose mostly 115 µM), for the others: at the top dose activity change, negative = cytotoxicity, actives largely listed as inhibitors. 94,000 tested, 6.6% active; note: % is set by controls: 0 for no effect and ±100 for the full control effect; nearly all actives have a fitted effect of over 60% in size
#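 Luminescence from cellular ATP, measured with CellTiter-Glo, indicates HEK 293 viability. Cells plated at 250 cells/well are treated with compound for 48 or 72 hr at 37 degree Celsius before reagent addition.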
# Npr1 antag conf: confirmation of human Npr1 natriuretic peptide receptor antagonists; shares compounds with NPR1 antag; HEK293 hNpr1 cGMP GloSensor luminescence, ANP-stimulated; Potency, µM (series often up to 57.6 µM), inactives show at the highest dose activity change, negative = inhibition, hits mostly inhibitors; 1,400 tested, 76% active; AID 1347044; calls by dose curve; note: nearly all actives have a fitted effect of over 70% in size
# NPR2 antag: selectivity test of Npr1 antagonists against human Npr2. HEK293 hNpr2 GloSensor cGMP luminescence, CNP-stimulated. Potency, µM (series often up to 57.6 µM), without a hit: at the highest dose activity change, negative = inhibition, most hits filed as inhibitors. shares compounds with NPR1 antag. 1,400 tested, 67% active; calls by dose curve; note: nearly all actives have a fitted effect of over 70% in size
# FLuc counter: FLuc enzyme inhibition, Npr1 counter-screen; shares compounds with NPR1 antag; Potency, µM (doses to about 57.6 µM), without a hit: top-dose activity change, negative = inhibition, actives largely listed as inhibitors; purified FLuc enzyme, luminescence, Km substrate; 1,400 tested, 0.7% active; AID 1347047; note: 0% is about no effect
# GloSensor ctrl: reduces cGMP signal in GloSensor control cells. shares compounds with NPR1 antag. HEK293 GloSensor cGMP, SNP-stimulated, luminescence. Potency, µM (highest dose often 57.6 µM), for the others: at the top dose activity change, negative = inhibition, hits mostly inhibitors. 1,400 tested, 69% active; calls by dose curve; note: % is set by controls: 0 for no effect and ±100 for the full control effect; nearly all actives have a fitted effect of over 70% in size
# * marks the source's active call; other numbers are inactive results; i = inactive; ? = inconclusive; nt = not tested or not shown; [ ] = another dose, or the depositor's remark. Unless noted, calls come from the whole dose curve; as a rule, active = well fitted curve in the direction sought with a large enough effect; inconclusive = small, poorly fitted or top-dose-only effect, or another doubt; inactive = no such curve, though single readings can be large; an effect the other way counts as inactive or inconclusive. Potency is the fitted concentration of half-maximal effect.
SMILES,NPR1 antag,GPT2 inhibitor,Luciferase inh,3T3 cytotox,HEK cytotox,Npr1 antag conf,NPR2 antag,FLuc counter,GloSensor ctrl
O=C(CC1CCCCC1)N1CCC(Cc2nc(-c3ccccc3)no2)CC1,10µM*,0%,i,?,?,14µM*,15µM*,0%,9.7µM*
Cc1nc(C2CC(O)C2)cc(N2CCN(c3nc4ccccc4s3)CC2)n1 (stereo unspecified),7.1µM*,i,i,?,?,9.7µM*,11µM*,1%,8.6µM*
Cc1nc(N2CCC(C(=O)NC3CCc4ccccc43)CC2)cc(C(F)(F)F)n1 (stereo unspecified),?,-4%,i,?,?,22µM*,19µM*,1%,17µM*
COc1cccc(-c2noc(CC3CCN(C(=O)c4cccc(F)c4)CC3)n2)c1,6.3µM*,5%,i,?,?,6.1µM*,6.9µM*,-1%,4.8µM*
COC(=O)c1ccc(CN2C(=O)[C@@H]3C[C@@H](O)CN3C3(CN(Cc4cccc(OC)c4)C3)C2=O)cc1,-7%,-9%,i,-5%,-10%,nt,nt,nt,nt
COc1ccc(-c2noc(CC3CCN(C(=O)c4cc(F)cc(F)c4)CC3)n2)cc1,6.3µM*,i,i,?,?,5.4µM*,6.1µM*,2%,5.4µM*
CCOC(=O)CNC(=O)N1CC2(CCCCC2)CC1COc1ccc(OC)cc1 (stereo unspecified),nt,i,nt,-29%,-26%,nt,nt,nt,nt
COCCNC(=O)c1nc2cccnc2n(CCOC)c1=O,nt,0%[88.5 µM],nt,-7%[138 µM],1%[172 µM],nt,nt,nt,nt
O=C(CCC1CCCN(S(=O)(=O)c2cccc(F)c2)C1)NC1CCCCC1 (stereo unspecified),16µM*,-15%,i,?,?,27µM*,24µM*,0%,24µM*
CC1(C)[C@H](Cc2cc(COC(=O)c3cccs3)on2)C[C@@H]1NC(=O)c1cccs1,25µM*,-12%[88.5 µM],i,?,?,35µM*,35µM*,1%[86.2 µM],40µM*
Cc1cn2nnc(C(=O)NCc3ccc(C(C)C)cc3)c2c(=O)[nH]1,?,i,i,?,?,27µM*,?,0%,24µM*
COc1ccc2c(c1)CN(CC1CC1)C(=O)CCN2CC(O)C(F)(F)F (stereo unspecified),nt,nt,nt,?,-21%,nt,nt,nt,nt
O=C([C@H]1CCCN1C(=O)c1ccccc1Cl)N1CCCC(c2nc3ccncc3[nH]2)C1 (stereo partly specified),nt,i,nt,-19%,0%,nt,nt,nt,nt
Cc1cnc(C(=O)N2CC(Oc3ccccc3-c3nc(C4CC4)no3)C2)cn1,6%,-4%,i,-23%,?,nt,nt,nt,nt
CCc1ccc(C(=O)N2CCN(C(=O)c3nnn4c3COC(c3ccc(C)cc3)C4)CC2)cc1 (stereo unspecified),?,1%,i,-17%,?,19µM*,19µM*,-1%,19µM*
CCOc1ccc(C(=O)N2CCC3(CC2)N=C(c2ccc(Cl)cc2)NO3)cc1,8.9µM*,-5%,i,1%,?,19µM*,17µM*,-3%,15µM*
COc1cccc(-c2cc(C(=O)NCCOc3ccccc3)[nH]n2)c1,-19%,-3%,i,?,?,nt,nt,nt,nt
COc1cccc(C(=O)N2CCC(N3C[C@H](O)C[C@H]3C(=O)N3CCc4ccccc43)CC2)c1,1%,i,i,-2%,i,nt,nt,nt,nt
O=C(Nc1ccccc1Cl)C1CN(C2CCCC2)C(=O)N1 (stereo unspecified),nt,5%[88.5 µM],nt,-25%[138 µM],-23%[172 µM],nt,nt,nt,nt
C=CCN1Cc2cc(F)ccc2N(CC(O)Cc2ccccc2)CCC1=O (stereo unspecified),nt,nt,nt,-28%,?,nt,nt,nt,nt
O=C(NC1CCCc2c1[nH]c1c(Cl)cccc21)C1(c2ccccc2)CCOCC1 (stereo unspecified),1%,i,i,-23%,-5%,nt,nt,nt,nt
O=C(Cc1cccs1)Nc1ccc2c(N3CCCCC3)ncnc2c1,?,1%,i,?,?,nt,nt,nt,nt
O=C(CCC1CCCC1)N1CCC(Cc2nc(C3CCOCC3)no2)CC1,10µM*,0%,i,?,?,12µM*,17µM*,5%,12µM*
COc1ccc(CNC(=O)N2CCC(Oc3ccc(-c4noc(C5CC5)n4)cc3)C2)cc1 (stereo unspecified),18µM*,-3%,i,?,?,?,?,?,?
O=C(Nc1cccc(F)c1)C1CCN(C(=O)c2ncn3c2COC(c2ccc(F)cc2)C3)CC1 (stereo unspecified),?,?,i,-7%,?,?,-14%,-22%,?
COc1cccc(Nc2ccc3nnc(-c4cc(OC)ccn4)n3n2)c1,?,-21%[88.5 µM],?,?,?,nt,nt,nt,nt
COC(=O)[C@@H](NC(=O)[C@H](CC(C)C)NC(=O)N(Cc1ccccc1)C[C@@H](O)[C@H](Cc1ccccc1)NC(=O)OC(C)(C)C)C(C)C,nt,i[11.5 µM],nt,nt,nt,nt,nt,nt,nt
CC(=O)N1CCN(C(=O)c2cccc(-c3ccccn3)c2)CC1,nt,i,nt,-7%[138 µM],-24%[172 µM],nt,nt,nt,nt
CN(Cc1ccnc2ccccc12)C(=O)c1cn(Cc2ccc(Cl)cc2)nn1,10µM*,-14%,i,?,35µM*,14µM*,17µM*,3%,12µM*
COc1cc(OC)cc(C(=O)N2CCC(Cc3nc(-c4ccc(F)cc4)no3)CC2)c1,13µM*,i,i,?,32µM*,15µM*,22µM*,0%,15µM*
